# Screening data as filed in PubChem.
# GPR151 ag: activators of human GPR151. Q8TDV0. PathHunter beta-arrestin GPR151 cells, luminescence. activation, % at 11.2 µM. 650,000 tested, 1% active. AID 1508602; in the data active = activation above about 4.9%;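 note: 0% = median of compound wells and 100% = cells with positive control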
# TEAD-YAP inh: TEAD-YAP interaction inhibition; HEK-TIYL cells, TEAD-Gal4/YAP UAS-luciferase luminescence; inhibition, % at 9.12 µM; 640,000 tested, 1.4% active; AID 1259422; in the data active = inhibition above about 32%;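 note: 0% = median of test compound wells and 100% = reference inhibitor wells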
# FBW7 act: activators of human E3 ligase FBW7; Q969H0; AID 1259310; normalized activity (activation), % at 26.1 µM; 650,000 tested, 0.13% active; AlphaScreen FBW7–phospho-cyclin E peptide binding, activator screen; in the data active = normalized activity above about 1.9%;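 note: purified mutant Fbw7 with reduced substrate affinity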
# Target sequence (Q969H0 whole entry, looked up): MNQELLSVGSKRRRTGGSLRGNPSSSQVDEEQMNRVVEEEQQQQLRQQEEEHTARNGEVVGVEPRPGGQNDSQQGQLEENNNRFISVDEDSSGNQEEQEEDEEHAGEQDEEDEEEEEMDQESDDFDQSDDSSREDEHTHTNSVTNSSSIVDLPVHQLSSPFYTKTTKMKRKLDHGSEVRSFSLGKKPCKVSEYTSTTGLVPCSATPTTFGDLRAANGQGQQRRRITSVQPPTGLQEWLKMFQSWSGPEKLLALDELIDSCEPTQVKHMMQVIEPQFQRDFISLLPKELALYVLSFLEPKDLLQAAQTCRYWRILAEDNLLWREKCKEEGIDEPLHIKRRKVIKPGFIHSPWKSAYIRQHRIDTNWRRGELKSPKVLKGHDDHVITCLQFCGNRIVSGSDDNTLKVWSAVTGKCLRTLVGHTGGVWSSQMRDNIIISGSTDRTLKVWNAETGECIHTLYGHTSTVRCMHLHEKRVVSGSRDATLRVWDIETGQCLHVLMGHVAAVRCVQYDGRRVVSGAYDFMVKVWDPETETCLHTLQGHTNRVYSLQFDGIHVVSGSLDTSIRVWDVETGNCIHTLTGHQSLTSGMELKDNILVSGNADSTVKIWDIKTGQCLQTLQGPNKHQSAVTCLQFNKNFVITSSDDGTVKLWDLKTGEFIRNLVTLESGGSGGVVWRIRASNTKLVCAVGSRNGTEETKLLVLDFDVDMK
# MITF inh: human MITF inhibition, primary screen. AlphaScreen MITF homodimerization, bead proximity signal. inhibition, % at 2.6 µM. 650,000 tested, 0.91% active; in the data active = inhibition above about 50%;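 note: 0% = vehicle wells with protein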
# * hit, by the source's call. Rows were chosen to be rich in hits. Some 3.5% of all compounds tested hit in one or more screens of this group.
SMILES,GPR151 ag,TEAD-YAP inh,FBW7 act,MITF inh
c1ccc(CNc2cc(-c3ccncc3)nc(-c3ccccn3)n2)cc1,0,7,-1,3
Cc1sc2ncnc(NCCc3ccc4c(c3)OCCO4)c2c1C,1,57*,1,17
COCc1ccc(CN2CCCC(CNC(=O)c3ccc(-c4ccccc4)cc3)C2)o1 (centres undefined),-1,2,0,-2
CCOC(=O)N1CCc2c(sc(NC(=O)C(C)(C)C)c2C(N)=O)C1,1,1,0,-1
O=C(CSc1nc2ccccc2c(=O)n1CCCN1CCCCC1)Nc1nccs1,1,42*,0,5
COc1cccc(C(=O)NNC(=O)C(=O)NC(C)C)c1,0,0,0,10
COc1cc(COc2ccc3ccc(=O)oc3c2)cc(OC)c1OC,-1,4,0,0
COc1cc(Br)cc(/C=N/NC(=O)c2ccncc2)c1O,-1,87*,-1,91*
CC[n+]1c(/C=C/c2ccc(N(C)C)cc2)sc2cc(C)ccc21,-1,89*,0,23
CC(=O)c1c(C)[nH]c(C(=O)CN2C(=O)c3ccccc3S2(=O)=O)c1C,-1,41*,0,16
Nc1ccccc1C(=O)NCCc1ccccc1,-5,63*,0,-6
CCC(=O)NC(c1ccc(Cl)cc1)c1ccc2cccnc2c1O (centres undefined),0,95*,-1,32
COc1ccc(C2C(C#N)=C(N)Oc3c2sc2ccccc32)c(OC)c1 (centres undefined),-1,64*,0,-3
O=C(N/N=C/c1ccc(O)c(O)c1O)c1cccnc1,-1,4,-1,79*
COc1ccccc1C(=O)Nc1ccc(N2CCCS2(=O)=O)cc1,-2,-42,0,-7
O=C(Cn1nc2c3ccccc3ncn2c1=O)N1CCCC(c2ccccc2)C1 (centres undefined),0,4,0,0
CN(CC(=O)NC1CCCC1)S(=O)(=O)c1ccc(F)cc1,-1,-4,0,11
COc1ccc(Nc2c(-c3ccc(C)cc3)c(=O)c2=O)cc1,1,-5,0,-8
Cc1ccc(C(=O)N/N=C/c2c(O)ccc3ccccc23)cn1,-1,80*,0,55*
CC1CCc2c(sc(NC(=O)c3ccccc3)c2C(=O)O)C1 (centres undefined),-4,70*,0,16
Cc1ccc2[nH]c3c(c2c1)CCCC3NCc1ccc(Cl)cc1 (centres undefined),1,43*,0,11
Cc1nc(NCc2ccc(Cl)cc2)c2c(C)c(C)sc2n1,0,39*,0,12
O=C(O)c1ccccc1C(=O)Nc1nc(-c2ccc(Br)cc2)cs1,1,4,2.1*,0
Cc1ccc(C(=O)NCCc2nnc3ccc(SCc4ccc(F)cc4)nn23)cc1,2,4,0,-2
CCCCN(C)CC(=O)Nc1cc(N(C)C)nc2ccccc12,1,4,0,24
SMILES,GPR151 ag,TEAD-YAP inh,FBW7 act,MITF inh
COc1ccc(Cc2nnc(NCc3ccco3)[nH]c2=O)cc1,1,58*,0,7
Brc1cccc(-c2nc3ccccc3[nH]2)c1,-4,-51,1.9*,9
COc1ccccc1NC(=O)Cn1c(C)nc2ccccc21,1,35*,0,6
CCN1/C(=C/C=C/c2oc3ccc4ccccc4c3[n+]2CC)Oc2ccc3ccccc3c21,2,78*,0,-8
COCCN=c1scc(-c2ccccc2)n1/N=C1\CCc2ccccc21,2,72*,0,13
Cc1cc(C)cc(NC(=S)N(CCCN2CCCCC2)Cc2cccs2)c1,1,6,0,-2
Cc1cc(NC(=O)COC(=O)[C@@H](NS(=O)(=O)/C=C/c2ccccc2)C(C)C)no1,1,11,1,6
NC(=O)C1CCN(C2=NC(=O)/C(=C/c3cccc(Cl)c3)S2)CC1,0,-1,0,-2
O=C(Cn1nc2ccccc2n1)N1CCC(CO)(CCc2ccccc2)CC1,0,7,0,-3
c1cn(-c2ccc(Nc3ncc4ccc(-c5cn[nH]c5)cc4n3)cc2)cn1,-1,96*,0,24
Cc1ccc2[nH]c(C)c(Br)c(=O)c2c1,-1,7,0,-13
Fc1ccc(-c2cnc(N3CCC4(CC3)OCCO4)nc2)cc1,-11,43*,0,9
CCC1=Nc2cc(C(=O)NCC(OC)OC)ccc2Sc2ccccc21,0,36*,0,5
O=C(c1cc2ccccc2c(=O)o1)N1CCCCC1,0,3,0,-8
CC1(Cc2cccc(C#N)c2)C(=O)Nc2ccc(F)cc21 (centres undefined),5,2,0,-4
Cc1cc(S(=O)(=O)N2CCCc3ccccc32)ccc1-n1cnnn1,0,3,2.1*,17
CCOc1ccc(C2C(C(=O)OC)=CN(Cc3ccc(OC)cc3)C=C2C(=O)OC)cc1,2,5,0,-8
c1ccc(CN2CCC(Nc3nc(-c4cccs4)nc4c3ncn4-c3ccccc3)CC2)cc1,1,14,0,10
O=C1CS/C(=N/N=C/c2ccco2)N1c1ccc(F)cc1,-1,5,0,13
O=C(CNc1cccc2ccccc12)N/N=C/c1ccc(Cl)cc1,0,-1,0,19
COc1ccc(N2CCN(C3CCCN(Cc4ccncc4)C3)CC2)cc1 (centres undefined),0,0,0,0
Cc1cccc(NC(=O)C2CCCN2C(=O)OCc2ccccc2)c1 (centres undefined),-1,2,0,-6
Cc1cccc(NC(=O)CSCCO)c1C,-1,13,0,8
Cc1ccccc1C(=O)Nc1sc2c(c1C(=O)O)CCC(C(C)(C)C)C2 (centres undefined),0,13,0,-7
COc1cc(C=O)ccc1OCc1cccc(C(=O)O)c1,5,71*,0,-4
SMILES,GPR151 ag,TEAD-YAP inh,FBW7 act,MITF inh
CCN=C(NCC)SC1CC(=O)N(c2ccccc2OC)C1=O (centres undefined),0,4,0,13
OCCNc1nc(-c2ccc(N3CCOCC3)nc2)nc2c1ncn2-c1ccsc1,0,34*,0,-2
O=C(CSc1n[nH]c(-c2ccccc2)n1)Nc1cccc2ccccc12,1,53*,0,-2
COC(=O)c1c(C)oc2ccc(NS(=O)(=O)c3ccc(OC)cc3)cc12,0,72*,0,-22
Cc1ccc(Cc2cnc(NC(=O)CCc3ccc(C)o3)s2)cc1,1,67*,0,0
O=C(COc1ccc(C(=S)N2CCCC2)cc1)N1CCCC1,2,2,0,5
CNC(=O)/C(C#N)=C/c1ccc(-c2ccc(Br)cc2)o1,-1,-62,0,4
